# Results published in PMC7862700, “An all-to-all approach to the identification of sequence-specific readers for epigenetic DNA modifications on cytosine”.
# Columns and labels:
# Assay in all cases: DAPPL (digital affinity profiling via proximity ligation, sequencing); 10 mM Tris-HCl pH 7.5, 50 mM NaCl, 1 mM DTT, 4% glycerol, room temperature, 30 min; GST-TFs on glutathione beads, 16-mer random dsDNA library, 0.1% formaldehyde crosslink after washing; high values mean tight binding
# [1] = biological target: HSF1 (Homo sapiens, UniProt Q00613 1-529); conditions: protein: recombinant; tags: N-terminal GST; chain copies: 3; dsDNA, one strand shown
# Sequence of HSF1 (Q00613 whole entry, the tested form may be a part): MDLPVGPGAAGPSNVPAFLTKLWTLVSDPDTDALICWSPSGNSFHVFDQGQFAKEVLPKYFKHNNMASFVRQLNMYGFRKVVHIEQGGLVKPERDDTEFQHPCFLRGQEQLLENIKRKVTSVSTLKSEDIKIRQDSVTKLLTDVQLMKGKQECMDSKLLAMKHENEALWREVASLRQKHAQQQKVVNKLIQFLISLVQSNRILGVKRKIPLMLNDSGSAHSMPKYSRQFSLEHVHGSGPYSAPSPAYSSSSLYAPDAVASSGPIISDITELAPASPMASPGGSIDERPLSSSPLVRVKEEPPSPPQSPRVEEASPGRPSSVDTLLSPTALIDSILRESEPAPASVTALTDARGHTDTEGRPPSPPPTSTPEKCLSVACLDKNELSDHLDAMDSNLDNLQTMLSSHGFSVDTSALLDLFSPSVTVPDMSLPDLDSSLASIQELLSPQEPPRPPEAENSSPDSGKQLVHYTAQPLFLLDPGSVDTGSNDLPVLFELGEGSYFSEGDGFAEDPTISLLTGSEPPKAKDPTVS
# Outline: (§1)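 After expression in yeast as GST fusions, human transcription factors were bound to glutathione beads, DNA-barcoded and mixed with a tag-only sample. The pools were incubated with 200 nmole of a 16-mer random double-stranded DNA library in Tris/NaCl/DTT/glycerol buffer (30 min, room temperature), washed and crosslinked with 0.1% formaldehyde. Proximity ligation with BsaI/T4 ligase ran for 1 h at 37 °C, before PCR amplification and sequencing on an Illumina NextSeq500. Binding signal is a hexamer's read frequency for a factor divided by its frequency for the tag-only sample.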
# [2] = biological target: CRX (Homo sapiens, UniProt O43186 1-299); conditions: protein: recombinant; tags: N-terminal GST; dsDNA, one strand shown
# Sequence of CRX (O43186 whole entry): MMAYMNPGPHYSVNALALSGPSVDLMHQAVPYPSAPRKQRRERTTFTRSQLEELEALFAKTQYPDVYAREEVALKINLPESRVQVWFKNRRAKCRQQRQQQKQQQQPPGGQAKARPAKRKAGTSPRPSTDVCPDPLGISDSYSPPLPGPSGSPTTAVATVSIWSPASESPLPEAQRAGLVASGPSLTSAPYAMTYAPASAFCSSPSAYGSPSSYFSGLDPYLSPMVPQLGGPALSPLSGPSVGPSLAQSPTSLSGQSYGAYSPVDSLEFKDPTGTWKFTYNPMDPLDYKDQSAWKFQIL
# Outline: as §1
# [3] = biological target: T1, ETV2 (Homo sapiens, UniProt O00321 1-342); conditions: protein: recombinant; tags: N-terminal GST; dsDNA, one strand shown
# T1 sequence: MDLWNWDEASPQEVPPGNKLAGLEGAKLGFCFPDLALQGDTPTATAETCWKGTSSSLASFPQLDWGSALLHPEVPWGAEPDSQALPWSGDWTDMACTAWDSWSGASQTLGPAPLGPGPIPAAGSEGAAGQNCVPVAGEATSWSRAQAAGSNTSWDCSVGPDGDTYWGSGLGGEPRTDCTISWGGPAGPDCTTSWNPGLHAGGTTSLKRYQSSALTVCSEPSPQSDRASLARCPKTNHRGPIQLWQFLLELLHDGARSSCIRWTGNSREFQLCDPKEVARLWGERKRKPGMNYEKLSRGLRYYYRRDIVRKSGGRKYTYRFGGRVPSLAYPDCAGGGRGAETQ
# Outline: as §1
# [4] = biological target: T2, ELK3 (Homo sapiens, UniProt P41970 1-407); conditions: protein: recombinant; tags: N-terminal GST; dsDNA, one strand shown
# T2 sequence: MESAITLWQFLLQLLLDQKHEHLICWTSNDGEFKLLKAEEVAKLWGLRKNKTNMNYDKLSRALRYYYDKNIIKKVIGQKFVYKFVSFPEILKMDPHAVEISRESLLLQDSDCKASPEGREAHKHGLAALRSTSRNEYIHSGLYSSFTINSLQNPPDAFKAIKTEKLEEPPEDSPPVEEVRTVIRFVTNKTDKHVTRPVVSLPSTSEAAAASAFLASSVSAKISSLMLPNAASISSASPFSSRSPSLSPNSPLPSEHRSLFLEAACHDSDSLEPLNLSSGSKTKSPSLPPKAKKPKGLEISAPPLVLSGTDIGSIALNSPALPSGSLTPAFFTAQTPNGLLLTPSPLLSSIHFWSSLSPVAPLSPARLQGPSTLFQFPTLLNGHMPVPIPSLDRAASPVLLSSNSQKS
# Outline: as §1
# [5] = biological target: T3, ETV3L (Homo sapiens, UniProt Q6ZN32 1-361); conditions: protein: recombinant; tags: N-terminal GST; dsDNA, one strand shown
# T3 sequence: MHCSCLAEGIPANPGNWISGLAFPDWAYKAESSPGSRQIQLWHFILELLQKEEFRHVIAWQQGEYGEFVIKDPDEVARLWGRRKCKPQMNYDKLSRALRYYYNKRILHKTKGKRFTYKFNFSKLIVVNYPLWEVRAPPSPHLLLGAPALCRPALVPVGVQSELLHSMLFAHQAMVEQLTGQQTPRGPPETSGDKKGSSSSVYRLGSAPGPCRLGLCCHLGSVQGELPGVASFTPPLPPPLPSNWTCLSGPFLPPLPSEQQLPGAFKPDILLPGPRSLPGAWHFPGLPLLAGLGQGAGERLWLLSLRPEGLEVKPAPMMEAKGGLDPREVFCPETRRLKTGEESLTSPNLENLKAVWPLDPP
# Outline: as §1
# [6] = biological target: T4, SPDEF (Homo sapiens, UniProt O95238 1-335); conditions: protein: recombinant; tags: N-terminal GST; dsDNA, one strand shown
# T4 sequence: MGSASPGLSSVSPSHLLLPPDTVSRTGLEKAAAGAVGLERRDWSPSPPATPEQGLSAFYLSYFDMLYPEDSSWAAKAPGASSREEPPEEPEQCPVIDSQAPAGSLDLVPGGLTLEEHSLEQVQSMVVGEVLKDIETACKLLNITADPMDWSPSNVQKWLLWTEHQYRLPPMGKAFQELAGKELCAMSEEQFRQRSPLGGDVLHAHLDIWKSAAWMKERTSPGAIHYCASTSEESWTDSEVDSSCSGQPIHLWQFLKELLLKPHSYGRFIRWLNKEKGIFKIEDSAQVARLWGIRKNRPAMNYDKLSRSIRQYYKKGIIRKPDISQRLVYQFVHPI
# Outline: as §1
# [7] = biological target: SPI1 (Homo sapiens, UniProt P17947 1-270); conditions: protein: recombinant; tags: N-terminal GST; dsDNA, one strand shown
# Outline: as §1
# [8] = biological target: T5, ELF3 (Homo sapiens, UniProt P78545 1-371); conditions: protein: recombinant; tags: N-terminal GST; dsDNA, one strand shown
# T5 sequence: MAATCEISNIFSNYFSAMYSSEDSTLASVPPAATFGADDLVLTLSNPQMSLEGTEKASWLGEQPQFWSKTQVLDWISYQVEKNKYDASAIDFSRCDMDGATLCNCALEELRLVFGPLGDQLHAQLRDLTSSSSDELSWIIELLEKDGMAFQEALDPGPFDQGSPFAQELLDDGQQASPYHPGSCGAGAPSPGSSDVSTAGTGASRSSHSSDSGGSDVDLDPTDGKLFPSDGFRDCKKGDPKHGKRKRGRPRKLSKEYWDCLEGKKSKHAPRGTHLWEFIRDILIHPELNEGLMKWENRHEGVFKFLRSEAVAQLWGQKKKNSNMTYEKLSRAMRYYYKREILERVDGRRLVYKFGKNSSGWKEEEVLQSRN
# Outline: as §1
# [9] = biological target: T6, ELK1 (Homo sapiens, UniProt P19419 1-428); conditions: protein: recombinant; tags: N-terminal GST; dsDNA, one strand shown
# T6 sequence: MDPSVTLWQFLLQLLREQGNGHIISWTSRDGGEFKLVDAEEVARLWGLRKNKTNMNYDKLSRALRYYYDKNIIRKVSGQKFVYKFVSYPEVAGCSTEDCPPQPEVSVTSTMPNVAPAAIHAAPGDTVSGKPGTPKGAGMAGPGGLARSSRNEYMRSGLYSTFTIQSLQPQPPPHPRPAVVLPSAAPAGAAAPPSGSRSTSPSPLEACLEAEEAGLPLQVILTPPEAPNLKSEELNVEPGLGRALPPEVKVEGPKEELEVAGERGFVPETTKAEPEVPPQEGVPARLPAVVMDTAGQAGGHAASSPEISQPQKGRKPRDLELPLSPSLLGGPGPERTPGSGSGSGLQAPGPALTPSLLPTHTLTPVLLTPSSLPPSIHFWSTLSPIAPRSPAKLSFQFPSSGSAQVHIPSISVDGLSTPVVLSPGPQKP
# Outline: as §1
# [10] = biological target: T7, EHF (Homo sapiens, UniProt Q9NZC4 1-300); conditions: protein: recombinant; tags: N-terminal GST; dsDNA, one strand shown
# T7 sequence: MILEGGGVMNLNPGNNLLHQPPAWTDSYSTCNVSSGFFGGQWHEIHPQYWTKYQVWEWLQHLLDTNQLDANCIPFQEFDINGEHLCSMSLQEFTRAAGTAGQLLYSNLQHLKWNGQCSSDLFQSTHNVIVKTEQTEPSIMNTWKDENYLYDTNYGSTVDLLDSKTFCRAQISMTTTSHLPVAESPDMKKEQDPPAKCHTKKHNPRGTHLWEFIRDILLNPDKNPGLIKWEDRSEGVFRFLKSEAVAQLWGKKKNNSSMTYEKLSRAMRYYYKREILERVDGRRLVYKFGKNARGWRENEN
# Outline: as §1
# [11] = biological target: SPIB (Homo sapiens, UniProt Q01892 1-262); conditions: protein: recombinant; tags: N-terminal GST; dsDNA, one strand shown
# Sequence of SPIB (Q01892 whole entry): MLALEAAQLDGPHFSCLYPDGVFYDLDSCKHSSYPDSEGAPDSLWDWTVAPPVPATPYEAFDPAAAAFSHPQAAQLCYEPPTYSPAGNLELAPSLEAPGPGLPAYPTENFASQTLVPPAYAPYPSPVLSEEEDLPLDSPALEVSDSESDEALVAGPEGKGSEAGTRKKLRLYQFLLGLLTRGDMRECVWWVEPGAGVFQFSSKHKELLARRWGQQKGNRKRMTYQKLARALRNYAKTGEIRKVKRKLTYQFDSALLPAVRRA
# Outline: as §1
# [12] = biological target: ETV6 (Homo sapiens, UniProt P41212 1-452); conditions: protein: recombinant; tags: N-terminal GST; dsDNA, one strand shown
# Sequence of ETV6 (P41212 whole entry): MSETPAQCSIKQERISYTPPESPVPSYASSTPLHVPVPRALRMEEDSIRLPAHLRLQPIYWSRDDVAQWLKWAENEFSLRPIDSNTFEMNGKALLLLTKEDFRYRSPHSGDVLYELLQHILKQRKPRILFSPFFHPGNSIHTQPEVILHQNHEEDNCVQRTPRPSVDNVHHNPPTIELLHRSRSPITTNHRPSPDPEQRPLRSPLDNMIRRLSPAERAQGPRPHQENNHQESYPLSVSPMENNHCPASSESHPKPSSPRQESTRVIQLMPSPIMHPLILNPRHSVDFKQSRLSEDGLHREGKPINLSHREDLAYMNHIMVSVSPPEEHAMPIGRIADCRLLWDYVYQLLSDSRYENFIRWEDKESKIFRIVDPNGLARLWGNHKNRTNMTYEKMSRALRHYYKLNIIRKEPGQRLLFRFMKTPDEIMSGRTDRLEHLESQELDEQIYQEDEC
# Outline: as §1
sequence,measurement,setting,value
AATCGT,binding signal,[1],"1.01 fold enrichment (6-mer frequency, TF over GST control)"
same,binding signal,[2],"1.15 fold enrichment (6-mer frequency, TF over GST control)"
TTAGAG,binding signal,[1],"1.25 fold enrichment (6-mer frequency, TF over GST control)"
same,binding signal,[3],"1.01 fold enrichment (6-mer frequency, TF over GST control)"
same,binding signal,[2],"1.77 fold enrichment (6-mer frequency, TF over GST control)"
GACTAA,binding signal,[1],"1.13 fold enrichment (6-mer frequency, TF over GST control)"
same,binding signal,[2],"1.44 fold enrichment (6-mer frequency, TF over GST control)"
ATCAAG,binding signal,[4],"1.04 fold enrichment (6-mer frequency, TF over GST control)"
same,binding signal,[1],"1.03 fold enrichment (6-mer frequency, TF over GST control)"
same,binding signal,[3],"1.17 fold enrichment (6-mer frequency, TF over GST control)"
same,binding signal,[2],"1.19 fold enrichment (6-mer frequency, TF over GST control)"
same,binding signal,[5],"1.06 fold enrichment (6-mer frequency, TF over GST control)"
same,binding signal,[6],"1.01 fold enrichment (6-mer frequency, TF over GST control)"
CAGATA,binding signal,[1],"1.12 fold enrichment (6-mer frequency, TF over GST control)"
same,binding signal,[2],"1.17 fold enrichment (6-mer frequency, TF over GST control)"
AGACTA,binding signal,[1],"1.06 fold enrichment (6-mer frequency, TF over GST control)"
same,binding signal,[2],"1.02 fold enrichment (6-mer frequency, TF over GST control)"
GTAGAA,binding signal,[7],"1.01 fold enrichment (6-mer frequency, TF over GST control)"
same,binding signal,[1],"1.47 fold enrichment (6-mer frequency, TF over GST control)"
same,binding signal,[8],"1.06 fold enrichment (6-mer frequency, TF over GST control)"
TAAGAG,binding signal,[1],"1.19 fold enrichment (6-mer frequency, TF over GST control)"
same,binding signal,[2],"1.46 fold enrichment (6-mer frequency, TF over GST control)"
AGAGAT,binding signal,[1],"1.16 fold enrichment (6-mer frequency, TF over GST control)"
same,binding signal,[2],"1.38 fold enrichment (6-mer frequency, TF over GST control)"
GAATGG,binding signal,[9],"1 fold enrichment (6-mer frequency, TF over GST control)"
same,binding signal,[10],"1.02 fold enrichment (6-mer frequency, TF over GST control)"
same,binding signal,[11],"1.06 fold enrichment (6-mer frequency, TF over GST control)"
same,binding signal,[1],"1.07 fold enrichment (6-mer frequency, TF over GST control)"
same,binding signal,[3],"1.1 fold enrichment (6-mer frequency, TF over GST control)"
same,binding signal,[5],"1.01 fold enrichment (6-mer frequency, TF over GST control)"
same,binding signal,[12],"1.04 fold enrichment (6-mer frequency, TF over GST control)"
